Test results: PubChem BioAssay (Tox21)
Results filed as inconclusive are left out. Active and inactive are the calls of the source. Unless noted, calls follow the shape of the dose curve; as a rule, active = well fitted curve in the direction sought with a large enough effect in the repeat runs; inconclusive = weak or mixed curves; inactive = flat fitted curve, though single readings scatter.

What was measured:
[1] = qHTS assay to test for compound auto fluorescence at 535 nm (green) in HEK293 cells (AID 720680)
[2] = qHTS assay to test for compound auto fluorescence at 460 nm (blue) in HEK293 cell free culture (AID 720681)
How it was run: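 Blue fluorescence (Ex 405/Em 460 nm, triamterene-equivalent) was read immediately after pin transfer of compound or DMSO into medium (DMEM, 10% FBS) without cells.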

[3] = qHTS assay to test for compound auto fluorescence at 535 nm (green) in HEK293 cell free culture (AID 720682)
How it was run: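 Green-label autofluorescence (485 nm excitation, 535 nm emission) measured on compound added to cell-free culture medium (DMEM, 10% FBS). Output is expressed relative to fluorescein.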

[4] = qHTS assay to test for compound auto fluorescence at 590 nm (red) in HEK293 cell free culture (AID 720683)
How it was run: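 Red-channel autofluorescence of compounds in culture medium (DMEM, 10% FBS), no cells, measured at 540/590 nm. Rose Bengal sodium is the reference fluorophore for equivalence.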

[5] = qHTS assay to test for compound auto fluorescence at 590 nm (red) in HepG2 cell free culture (AID 720684)
How it was run: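 Steps: dispense MEM/10% FBS medium, no cells; pin compound or DMSO vehicle; read red channel, Ex/Em 540/590 nm. Output given as Rose Bengal sodium equivalents.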

[6] = qHTS assay to test for compound auto fluorescence at 460 nm (blue) in HepG2 cell free culture (AID 720685)
How it was run: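 Compound (23 nL) or DMSO pinned into cell-free MEM with 10% FBS; blue fluorescence read at 405/460 nm excitation/emission, expressed as auto-fluorescence equivalency to triamterene.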

[7] = qHTS assay to test for compound auto fluorescence at 535 nm (green) in HepG2 cell free culture (AID 720686)
[8] = qHTS assay to test for compound auto fluorescence at 460 nm (blue) in HepG2 cells (AID 720687)
How it was run: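 Blue-channel autofluorescence (Ex/Em 405/460 nm, triamterene-equivalent) was measured after 1 hr compound exposure at 37 C, 5% CO2. Cells were HepG2, plated overnight at 37 C in MEM plus 10% FBS.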

[9] = target: Glucocorticoid receptor (Homo sapiens) (UniProt P04150); experiment: qHTS assay to identify small molecule agonists of the glucocorticoid receptor (GR) signaling pathway (AID 720691; active = well fitted activation curve with a large enough effect in the signal ratio in the repeat runs, not every such curve was filed as active; the % refers to the signal ratio)
How it was run: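 GR-bla HeLa cells carrying a GRE-driven beta-lactamase reporter, exposed to compounds for 18 h at 37 C. Reporter activation read as fluorescence after 2 h with LiveBLAzer B/G FRET substrate at room temperature.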

[10] = target: Glucocorticoid receptor (Homo sapiens) (UniProt P04150); experiment: qHTS assay to identify small molecule antagonists of the glucocorticoid receptor (GR) signaling pathway (AID 720692; active = well fitted inhibition curve with a large enough effect in the signal ratio in the repeat runs, not every such curve was filed as active; the % refers to the signal ratio)
How it was run: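 GR-bla HeLa cells carrying a GRE-driven beta-lactamase reporter received compound after 4 h plating, then dexamethasone (5 nM final). After 18 h at 37C, the FRET substrate was loaded for 2 h at room temperature and fluorescence read.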

Measured: Potency

Chain of Glucocorticoid receptor (Homo sapiens) (P04150 whole entry, looked up): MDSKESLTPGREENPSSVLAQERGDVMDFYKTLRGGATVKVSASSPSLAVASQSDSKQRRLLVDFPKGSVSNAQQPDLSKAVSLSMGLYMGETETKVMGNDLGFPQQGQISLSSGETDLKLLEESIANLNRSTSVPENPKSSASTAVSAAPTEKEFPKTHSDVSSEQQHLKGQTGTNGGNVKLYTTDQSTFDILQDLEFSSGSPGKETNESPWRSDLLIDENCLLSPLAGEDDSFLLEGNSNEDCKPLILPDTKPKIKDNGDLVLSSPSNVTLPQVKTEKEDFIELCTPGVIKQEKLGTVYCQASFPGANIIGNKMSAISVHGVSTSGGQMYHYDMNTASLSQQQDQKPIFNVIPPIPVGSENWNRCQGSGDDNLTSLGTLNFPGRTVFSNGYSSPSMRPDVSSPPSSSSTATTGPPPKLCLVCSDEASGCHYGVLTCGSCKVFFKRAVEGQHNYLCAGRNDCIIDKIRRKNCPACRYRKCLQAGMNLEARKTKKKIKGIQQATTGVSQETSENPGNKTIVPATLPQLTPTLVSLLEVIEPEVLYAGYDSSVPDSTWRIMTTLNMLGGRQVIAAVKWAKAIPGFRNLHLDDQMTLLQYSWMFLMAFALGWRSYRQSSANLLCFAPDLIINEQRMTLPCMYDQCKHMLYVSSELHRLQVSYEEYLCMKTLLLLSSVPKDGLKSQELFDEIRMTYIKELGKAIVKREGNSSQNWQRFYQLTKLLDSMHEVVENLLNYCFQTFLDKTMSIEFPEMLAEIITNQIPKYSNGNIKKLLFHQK

CC(C)C[C@@H](N)C(=O)O
not listed: [10]
inactive: all other assays above

NS(=O)(=O)Cc1noc2ccccc12
not listed: [10]
inactive: all other assays above

c1ccc2sc(SN3CCOCC3)nc2c1
inactive: all assays above

CCNS(=O)(=O)c1ccc(C)cc1
not listed: [10]
inactive: all other assays above

CC1CCC(CO)CC1 (stereo not given)
not listed: [10]
inactive: all other assays above

CC(C)(N)C#N
not listed: [10]
inactive: all other assays above

Nc1ccncc1N
inactive: all assays above

CC[C@H]1OC(=O)[C@H](C)[C@@H](O[C@H]2C[C@@](C)(OC)[C@@H](O)[C@H](C)O2)[C@H](C)[C@@H](O[C@@H]2O[C@H](C)C[C@H](N(C)C)[C@H]2O)[C@](C)(OC)C[C@@H](C)C(=O)[C@H](C)[C@@H](O)[C@]1(C)O
inactive: all assays above

CCCC[N+](C)(CCCC)CCCC
inactive: all assays above

CCN[C@H]1C[C@H](C)S(=O)(=O)c2sc(S(N)(=O)=O)cc21
inactive: all assays above

CCCCCC(C)N (stereo not given)
inactive: all assays above

Cc1cccc(C)c1NC(=O)CC12CCCN1CCC2
inactive: all assays above

O=C(O)CC(C(=O)O)S(=O)(=O)O (stereo not given)
inactive: all assays above

C1CCC2=NCCCN2CC1
inactive: all assays above

CC(C)(CCC(=O)O)C(=O)O
inactive: all assays above

CCCCOCCOC(=O)COc1cc(Cl)c(Cl)cc1Cl
inactive: all assays above

CCCC(C)C(=O)OCC (stereo not given)
inactive: all assays above

O=C1CCCCCCCCCCCCCCO1
inactive: all assays above

CC(C)(C)c1ccc(-c2ccc(C(C)(C)C)cc2)cc1
inactive: all assays above
